A selection: hits, their analogues and other compounds. The true share with any hit is near 2.4%.
CHRM1 PAM: positive allosteric modulators of human M1 muscarinic receptor; AID 588819; 0.088% of 360,000 active; CHO-K1 hM1, Fluo-8 calcium fluorescence, ACh EC20; 0% = ACh EC20, 100% = maximal ACh; activation, % at 3 µM; P11229; in the data active = activation above about 19%, passing the limit was not always enough
Target sequence (P11229 whole entry, looked up): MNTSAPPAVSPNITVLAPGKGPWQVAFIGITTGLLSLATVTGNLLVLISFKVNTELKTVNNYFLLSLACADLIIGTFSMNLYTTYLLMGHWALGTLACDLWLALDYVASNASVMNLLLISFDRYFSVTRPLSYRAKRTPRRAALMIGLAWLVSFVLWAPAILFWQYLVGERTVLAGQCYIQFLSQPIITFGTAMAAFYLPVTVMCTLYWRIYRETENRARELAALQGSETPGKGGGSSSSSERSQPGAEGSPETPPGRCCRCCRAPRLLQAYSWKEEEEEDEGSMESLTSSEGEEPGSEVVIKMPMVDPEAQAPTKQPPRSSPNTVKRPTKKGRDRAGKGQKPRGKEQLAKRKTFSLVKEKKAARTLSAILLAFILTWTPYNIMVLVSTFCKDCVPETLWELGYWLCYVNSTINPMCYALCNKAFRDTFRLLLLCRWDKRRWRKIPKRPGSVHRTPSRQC
M1 antag: human CHRM1 antagonism; P11229; CHO-K1 hM1, Fluo-8 calcium fluorescence, ACh EC80 antagonist; inhibition, % at 3 µM; 1.3% of 360,000 active;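 active = percent inhibition above its own plate's cutoff, namely the mean of that plate's compound wells plus 3 SD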;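 also: peak over basal fluorescence ratio during 140 s after agonist addition; 0% = ACh EC80 plus DMSO and 100% = DMSO alone without agonist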
M1 ag: agonists of human M1 muscarinic receptor. 0.33% of 360,000 active. P11229. CHO-K1 hM1, Fluo-8 calcium fluorescence, agonist mode; 0% DMSO, 100% acetylcholine EC100. activation, % at 3 µM;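 active = activation above the run's mean compound activation plus 3 SD, cut at about 16% in these data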;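 also: peak over basal fluorescence ratio within a 140 s kinetic read after compound addition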
M1 PAM parental: M1 PAM counterscreen hit in parental CHO-K1 cells; ATP EC20, Fluo-8 calcium fluorescence; 0% at ATP EC20, 100% at ATP max; activation, % at 3 µM; 0.02% of 360,000 active; AID 602247;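 active = activation above the run cutoff, the mean activation of all test compounds plus 3 SD, cut at about 40% in these data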;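 also: peak over basal fluorescence ratio in a 140 s read after ATP addition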
CHO-K1 Ca antag: nonselective inhibitor or artifact in parental CHO-K1 cells | 0.6% of 360,000 active | ATP-induced calcium, Fluo-8 fluorescence | inhibition, % at 3 µM;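 active = inhibition above a per-plate cutoff, the plate's mean sample inhibition plus 3 SD, cut at about 24% in these data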;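 also: 0% = DMSO plus EC80 ATP and 100% = DMSO alone without ATP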
M1 ag parental: M1 agonist counterscreen hit in parental CHO-K1 cells; Fluo-8 calcium fluorescence; scaled to maximal ATP response, vehicle zero; activation, % at 3 µM; 0.48% of 360,000 active; in the data active = activation above about 15%;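 also: untransfected CHO-K1 host cells lacking M1 receptor as counterscreen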
* = called active by the depositor.

`c1ccc(N2CCN(Cc3ccc4c(c3)OCO4)CC2)nc1` gave CHRM1 PAM -0.5, M1 antag 0.7, M1 ag -7.2, M1 PAM parental 13.9, CHO-K1 Ca antag 1.7 and M1 ag parental 0.0.
`N#Cc1c(N)n(C2OC(CO)C(O)C2O)c2ncnc(N)c12` (configuration not stated) gave CHRM1 PAM -1.9, M1 antag 1.8, M1 ag -1.7, M1 PAM parental -0.2, CHO-K1 Ca antag -19.0 and M1 ag parental 0.0.
For COc1ccc2nc(C)cc(Sc3nc4ccccc4s3)c2c1 the results were CHRM1 PAM -4.1, M1 antag 10.6, M1 ag 1.1, M1 PAM parental 11.4, CHO-K1 Ca antag -0.7 and M1 ag parental 28.8*.
`COC(=O)c1cc(=O)nc(NN=C2c3ccccc3-c3ccccc32)s1` gave CHRM1 PAM 1.4, M1 antag -4.7, M1 ag 5.7, M1 PAM parental 3.9, CHO-K1 Ca antag 3.9 and M1 ag parental 1.7.
`O=C(CS(=O)CC(=O)Nc1cccnc1)Nc1ccc(F)cc1` (configuration not stated) gave CHRM1 PAM 3.0, M1 antag -3.7, M1 ag -1.8, M1 PAM parental 15.7, CHO-K1 Ca antag -14.4 and M1 ag parental 1.7.
Screening C=C1C(=O)[C@]23C[C@H]1CC[C@H]2[C@]1(C)[C@@H](O)CC[C@@](C)(C(=O)O)[C@H]1C[C@@H]3O returned CHRM1 PAM 2.5, M1 antag -0.1, M1 ag -2.7, M1 PAM parental -7.1, CHO-K1 Ca antag 28.7* and M1 ag parental 0.4.
Cc1ccc(S(=O)(=O)N(C)C[C@@H]2OCCCC[C@@H](C)Oc3ccc(NS(=O)(=O)c4c(C)noc4C)cc3C(=O)N([C@H](C)CO)C[C@@H]2C)cc1 was read as CHRM1 PAM -5.3, M1 antag -5.9, M1 ag -9.5, M1 PAM parental 5.8, CHO-K1 Ca antag -8.4 and M1 ag parental 0.5.
For CC(=O)Nc1ccc(NS(=O)(=O)c2cccc3nonc23)cc1 the results were CHRM1 PAM 3.4, M1 antag -5.5, M1 ag -0.6, M1 PAM parental 11.3, CHO-K1 Ca antag -16.7 and M1 ag parental 0.2.
`Cc1ccc(C)c(N2CC(C(=O)OCC(=O)Nc3cc(C)on3)CC2=O)c1` (configuration not stated) gave CHRM1 PAM 20.8, M1 antag -13.1, M1 ag 0.6, M1 PAM parental -5.7, CHO-K1 Ca antag -4.5 and M1 ag parental 0.4.
`CCOC(=O)c1ccc(NC(=S)N2CCSC2c2ccc(Cl)cc2)cc1` (configuration not stated) gave CHRM1 PAM 2.2, M1 antag 44.5*, M1 ag 34.2*, M1 PAM parental 5.6, CHO-K1 Ca antag 12.8 and M1 ag parental 8.2.
Screening COc1ccc(/C=C/C(=O)N(C)Cc2cccs2)cc1S(=O)(=O)N1CCOCC1 returned CHRM1 PAM 4.2, M1 antag 6.1, M1 ag -7.5, M1 PAM parental 4.5, CHO-K1 Ca antag -0.2 and M1 ag parental 16.4*.
`CC(C)c1ccc(-c2nn(-c3ccccc3)cc2C(=O)NCC2CCCO2)cc1` (configuration not stated) gave CHRM1 PAM -3.7, M1 antag 2.4, M1 ag -0.6, M1 PAM parental -11.0, CHO-K1 Ca antag 1.9 and M1 ag parental 1.4.
Screening CCCCOc1ccc(C(=O)N2CCCC2C(=O)O)cc1 (configuration not stated) returned CHRM1 PAM 3.5, M1 antag -4.1, M1 ag -3.5, M1 PAM parental 4.2, CHO-K1 Ca antag -4.0 and M1 ag parental -0.1.
CC(=O)c1ccc(OCCCC(=O)Nc2cccc(S(=O)(=O)N3CCCCC3)c2)cc1 was read as CHRM1 PAM 4.8, M1 antag -5.8, M1 ag -0.6, M1 PAM parental -13.9, CHO-K1 Ca antag 0.0 and M1 ag parental 3.9.
Cn1c(=O)[nH]c(=O)c2c1nc(NCc1ccco1)n2Cc1ccccc1Cl was read as CHRM1 PAM 10.1, M1 antag -20.9, M1 ag -6.0, M1 PAM parental 21.7, CHO-K1 Ca antag -6.9 and M1 ag parental 0.7.
`COc1ccc(C)cc1NC(=O)CNc1ccccc1CN(C)C1CCCCC1` gave CHRM1 PAM -26.1, M1 antag 50.8*, M1 ag -8.0, M1 PAM parental 8.8, CHO-K1 Ca antag 5.4 and M1 ag parental -0.2.
`COc1ccc(C2CC(=O)Oc3c(C(C)C)ccc(C)c32)cc1` (configuration not stated) gave CHRM1 PAM 11.6, M1 antag -14.3, M1 ag 18.1*, M1 PAM parental 11.9, CHO-K1 Ca antag 8.2 and M1 ag parental 5.2.
`CCCCOC(=O)CSc1nc(N)c(C#N)c(-c2ccc(OCC)cc2)c1C#N` gave CHRM1 PAM 0.9, M1 antag -17.1, M1 ag -2.4, M1 PAM parental -5.0, CHO-K1 Ca antag 26.8* and M1 ag parental 0.2.
O=C(Nc1ccc2c(c1)OCCO2)C1c2ccccc2OCC(=O)N1CCc1c[nH]c2ccccc12 (configuration not stated) was read as M1 PAM parental 6.7, CHO-K1 Ca antag -8.6 and M1 ag parental 2.6.
COc1ccc(C2=NOC(C)(c3nnc(Cc4ccccc4)o3)C2)cc1 (configuration not stated) was read as CHRM1 PAM 14.8, M1 antag -4.8, M1 ag 0.5, M1 PAM parental 14.6, CHO-K1 Ca antag -13.9 and M1 ag parental 0.3.
Cc1cc(C)cc(NCc2cc3c(cc2[N+](=O)[O-])OCO3)c1 was read as CHRM1 PAM 1.0, M1 antag -9.0, M1 ag -8.3, M1 PAM parental -7.6, CHO-K1 Ca antag -1.9 and M1 ag parental -0.2.
COc1cc(Cl)c(C)cc1NC(=O)CCN1C(=O)NC(C)(C)C1=O was read as CHRM1 PAM -1.2, M1 antag 6.4, M1 ag -2.4, M1 PAM parental 5.6, CHO-K1 Ca antag 11.3 and M1 ag parental 0.3.
`CCN1C(Nc2ccccc2)=NC[C@@H]1CC(C)C` gave CHRM1 PAM -4.5, M1 antag 8.8, M1 ag -10.8, M1 PAM parental 16.4, CHO-K1 Ca antag -16.1 and M1 ag parental 1.2.
CN(C(=O)c1ccc(NC(=O)Cc2ccc(NC(=O)C3CCN(C(=O)C4CC4)CC3)cc2)cc1)C1CCCC1 was read as CHRM1 PAM 27.0*, M1 antag -27.1, M1 ag 3.9, M1 PAM parental 3.9, CHO-K1 Ca antag -9.1 and M1 ag parental 0.6.
For CC(Oc1ccc2c(-c3ccccc3)cc(=O)oc2c1)C(=O)NC(Cc1c[nH]c2ccc(O)cc12)C(=O)O (configuration not stated) the results were CHRM1 PAM -9.8, M1 antag 8.6, M1 ag -1.4, M1 PAM parental -14.9, CHO-K1 Ca antag 26.6* and M1 ag parental 2.8.

Screens deposited in PubChem by The Scripps Research Institute Molecular Screening Center.
